Bioassay records: PubChem, Buhrlage Lab, Dana-Farber Cancer Institute and Novartis Institutes for BioMedical Research (Cambridge, Mass)
Most compounds without a hit are left out; they make up all but 13% or so of the library.
USP10 block: inhibitors of human USP10 deubiquitinase | purified USP10, Ub-rhodamine fluorescence, 60 min | 47,000 compounds, 1.1% hits | inhibition, % at 20 µM | Q14694 | AID 1645856
USP30 block: blocks human USP30 ubiquitin-rhodamine cleavage; inhibition, % at 25 µM; purified USP30, Ub-rhodamine cleavage fluorescence; Q70CQ3; 47,000 compounds, 5.3% hits
OTUD3 inh: human OTUD3 deubiquitinase inhibition. Q5T2D3. purified OTUD3, Ub-rhodamine fluorescence, 2 h. inhibition, % at 25 µM. 47,000 compounds, 0.7% hits. AID 1645858
USP17 block: human USP17-like deubiquitinase inhibition | A8MUK1 | purified USP17, Ub-rhodamine cleavage fluorescence, 3 h | inhibition, % at 50 µM | 47,000 compounds, 6.5% hits
Target sequence (A8MUK1 whole entry, looked up): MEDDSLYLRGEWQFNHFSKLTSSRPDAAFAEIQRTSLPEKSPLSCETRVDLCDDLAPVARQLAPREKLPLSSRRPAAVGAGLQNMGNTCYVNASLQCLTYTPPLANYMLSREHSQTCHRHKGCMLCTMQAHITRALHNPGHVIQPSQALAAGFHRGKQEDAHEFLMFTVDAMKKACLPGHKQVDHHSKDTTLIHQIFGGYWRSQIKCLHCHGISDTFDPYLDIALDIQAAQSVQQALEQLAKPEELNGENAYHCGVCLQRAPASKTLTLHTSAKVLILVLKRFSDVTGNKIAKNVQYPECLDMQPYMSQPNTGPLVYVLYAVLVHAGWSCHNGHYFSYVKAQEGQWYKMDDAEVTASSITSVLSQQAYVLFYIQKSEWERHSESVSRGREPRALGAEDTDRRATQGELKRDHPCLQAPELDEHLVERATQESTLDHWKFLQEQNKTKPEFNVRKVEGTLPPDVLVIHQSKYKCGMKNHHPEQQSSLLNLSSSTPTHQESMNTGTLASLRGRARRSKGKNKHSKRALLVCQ
USP28 inh: blocks human USP28 ubiquitin-rhodamine cleavage | 47,000 compounds, 3% hits | Q96RU2 | purified USP28, Ub-rhodamine cleavage fluorescence, 30 min | AID 1645857 | inhibition, % at 25 µM
USP8 inh: inhibitors of human USP8 deubiquitinase; P40818; inhibition, % at 20 µM; 47,000 compounds, 4.2% hits; AID 1645853; purified USP8, Ub-rhodamine cleavage fluorescence, 30 min
A number is an active result; . = inactive; / = no result given. Cut-off read from the data, not from the text of the source: active = inhibition above about 30%; inactive = the rest.

SMILES	USP10 block	USP30 block	OTUD3 inh	USP17 block	USP28 inh	USP8 inh
COc1ccc(CCn2cnc3c4ccccc4n(C)c3c2=O)cc1	.	.	.	.	.	.
N#Cc1ccc(NC(=O)C2CC(=O)N(Cc3ccccc3)C2)cc1 (centres undefined)	.	.	.	.	.	.
CN(C(=O)c1cccc2cccnc12)c1nc2c(s1)CCc1occc1-2	.	.	.	69	.	64
O=C(CN1C(=O)CC(c2ccc(F)cc2)=Nc2ccccc21)Nc1ccccc1	.	.	.	38	.	.
CCC(C)N1CNc2c(c(=O)[nH]c(=O)n2CCc2ccccc2)C1 (centres undefined)	.	.	.	.	.	.
OC(c1ccc2c(c1)OCO2)c1ncc(-c2ccc(Cl)cc2)[nH]1 (centres undefined)	.	.	.	.	.	.
CN(C)[C@@H]1[C@@H](O)[C@H](Oc2cccc(F)c2)C[C@H]1NC(=O)c1cnco1	.	.	.	.	.	.
Cc1ccc(C(C(=O)NCc2ccc3c(c2)OCO3)N(C(=O)c2ccc3c(c2)OCCO3)C2CCCC2)cc1 (centres undefined)	.	.	.	49	.	47
CCCCCCCCCC(CCCCCCCCCC(=O)O)O[C@H]1O[C@@H](COC(C)=O)[C@H](O)[C@@H](O)[C@H]1OC(=O)CC(=O)O (some centres undefined)	68	53	.	42	41	.
COCCN1[C@H]2CCN(Cc3cccc(C)c3)CC[C@@H]2Oc2ccccc2S1(=O)=O	.	.	.	.	.	.
Cc1nccn1-c1cccc(C2CCNCC2)n1	.	.	.	.	.	.
CC(c1ccccc1)n1c(-c2ccc(F)cc2)nc2c(c(=O)c3ccccc3n2C)c1=O (centres undefined)	.	.	.	60	.	32
Cc1ccc2nc(CNc3ccc(F)cc3C)cc(=O)n2c1	.	.	42.0	84.7	52.1	93.0
Cc1cc(C)n2cc(-c3sccc3Cl)c(C#N)c2n1	.	.	.	32.9	.	.
CC(C)c1ccc(NC(=O)Cn2c(=O)n(Cc3ccncc3)c(=O)c3ncccc32)cc1	.	.	.	.	.	.
N#Cc1cccc(NC(=O)COC(=O)c2n[nH]c3ccccc23)c1	31	.	.	47	.	.
O=C(NC1CCCCC1)C(c1ccccc1)N(C(=O)c1cnccn1)c1cccc2ccccc12 (centres undefined)	.	.	.	.	.	.
COc1ccc(NC(=O)COc2cccc(-c3noc(-c4ccco4)n3)c2)cc1	.	.	.	.	.	.
O=C(COc1ccc2c(c1)CCC2)Nc1ccc2c(c1)CCC2	.	.	.	59	.	.
CC(C)(C)C(=O)N1CCC(Cc2nccnc2-c2cccc(C(=O)O)c2)C1 (centres undefined)	.	.	.	.	.	.
C=C1NC(=O)C(C)C(CCC(C)C(=O)/C=C/C(C)=C/CCC(C)CCCCCC)OC(=O)C(CCC(N)=O)NC(=O)C(C)CNC1=O (centres undefined)	.	.	.	.	.	.
COc1ccc(NC(=O)CCc2c(C)c3c(C)nn(-c4ccccc4)c3n(C)c2=O)c(OC)c1	.	30	.	.	.	.
Cc1cc(C(=O)N2CC(C(=O)Nc3cc(C(F)(F)F)ccc3Cl)C2)no1	.	70	.	41	.	.
CCCCN1CC(C(=O)Nc2ccc(C(=O)Nc3cccc(Cl)c3)cc2)CC1=O (centres undefined)	.	.	.	.	.	.
CC(=O)N1CCC2(CC1)N=C(c1ccccc1O)CC(c1ccc(C)cc1)N2 (centres undefined)	.	.	.	.	.	.
SMILES	USP10 block	USP30 block	OTUD3 inh	USP17 block	USP28 inh	USP8 inh
O=C(Nc1cccc2cnccc12)N1CCCCCC1	.	.	.	34	.	.
O=C(c1ccc(F)cc1)c1sc(Nc2ccc3c(c2)OCCO3)nc1-c1ccccc1	.	.	.	.	.	.
CCCCN(C)C(=O)Cn1c(C2CC(=O)N(Cc3ccc(F)cc3)C2)nc2ccccc21 (centres undefined)	.	.	.	48	.	.
CCOc1ccccc1NC(=O)C1CC(=O)Nc2nc3ccccc3n21 (centres undefined)	.	.	.	.	.	39
CC(=O)Nc1ccc(C(=O)OCc2cc(=O)n3c4c(sc3n2)CCCC4)cc1	.	.	.	37	.	.
Cc1ccc(C2CC(=O)C3=C(C2)Nc2ccccc2N(C(=O)c2ccccc2)C3c2ccccc2)cc1 (centres undefined)	.	43	.	.	.	30
CCOc1ccccc1-c1cc(NC(=O)c2cc3ccc4cccnc4c3[nH]2)on1	53.1	88.2	.	67.8	.	69.1
CCC(=O)N1c2ccc(S(=O)(=O)NCC(=O)NCc3ccc(C)cc3)cc2CC1C (centres undefined)	.	34	.	.	.	.
COC(=O)c1ccc2c(=O)n(CCCCCC(=O)NCCC3=CCCCC3)c(=O)[nH]c2c1	.	.	.	.	.	.
O=C(CN1C(=O)CCOc2ccccc21)N1CCN(c2cccc(C(F)(F)F)c2)CC1	.	.	.	.	.	.
Cc1nc(N2CCOCC2)c2c(C(=O)Nc3ccc(F)cc3)c(C)oc2n1	.	.	.	.	.	.
Cn1c(CC2CCN(C(=O)COc3ccc(F)c(F)c3)C2)nc2cccnc21 (centres undefined)	.	.	.	.	.	.
COc1ccc(CNC(=O)CN2C(=O)CC(c3ccccc3)=Nc3ccccc32)cc1	.	.	.	83	.	.
CC1Oc2ccccc2C(=O)N(Cc2ccc([N+](=O)[O-])cc2)C1=O (centres undefined)	.	.	.	.	73.7	.
COc1cccc(N2CCN(c3ccc4nnc(CCC(=O)NCC5CCCO5)n4n3)CC2)c1 (centres undefined)	.	.	.	.	.	.
COc1ccc(-c2c(C)nc3c(-c4ccsc4)cnn3c2N)cc1	.	.	.	.	.	32
CC(C)(C)c1nn(-c2ccccc2)c2[nH]c(=O)c(CNCc3cccnc3)cc12	.	.	.	.	.	.
COc1ccc(-c2oc3ncnc(NCc4ccco4)c3c2-c2ccc(OC)cc2)cc1	.	.	.	30.3	.	.
COc1cccc2sc(N3CCN(c4nc5ccccc5s4)CC3)nc12	.	.	.	77.1	.	.
CCS(=O)(=O)N1Cc2ccccc2CC1C(=O)NCc1ccc2c(c1)OCO2 (centres undefined)	.	.	.	.	.	38.7
O=C(CCC1CCCN(c2cc(NC3CC3)ncn2)C1)N1CCC2(CC1)OCCO2 (centres undefined)	.	.	.	.	.	.
O=C(C1CCN(c2cc(N3CCOCC3)ncn2)CC1)N1CCN(c2ccccc2)CC1	.	.	.	.	.	.
CC(C)(C)c1nn(-c2ccccc2)c2[nH]c(=O)c(CNC3CC3)cc12	.	.	.	.	.	82.2
COc1ccc(C)cc1N(C)C(=O)c1noc2c1CCc1sccc1-2	.	30	.	.	.	.
Cc1ccc2cc(CCNC(=O)c3ccccc3Br)c(=O)[nH]c2c1	.	.	.	47.9	.	.
COc1ccc(NS(=O)(=O)c2ccc(N3CCCC3)c(NC(=O)/C=C/c3ccccc3)c2)cc1	.	.	.	36	.	.
